Screening data: PubChem BioAssay, National Center for Advancing Translational Sciences (NCATS)
G9a block: inhibitors of human histone lysine methyltransferase G9a; Q96KQ7; G9a H3K9 monomethylation, AlphaScreen, 2 h; Potency, µM (doses to about 102 µM), for the others: at the top dose activity, negative = inhibition, hits mostly inhibitors; actives 8.8% (n = 350,000); AID 504332; further: potency means the concentration at half of the fitted maximal effect; on the % scale 0 is the no-effect control and ±100 the full control effect; nearly all actives have a fitted effect of over 75% in size
Target sequence (Q96KQ7 913-1193 limits assumed): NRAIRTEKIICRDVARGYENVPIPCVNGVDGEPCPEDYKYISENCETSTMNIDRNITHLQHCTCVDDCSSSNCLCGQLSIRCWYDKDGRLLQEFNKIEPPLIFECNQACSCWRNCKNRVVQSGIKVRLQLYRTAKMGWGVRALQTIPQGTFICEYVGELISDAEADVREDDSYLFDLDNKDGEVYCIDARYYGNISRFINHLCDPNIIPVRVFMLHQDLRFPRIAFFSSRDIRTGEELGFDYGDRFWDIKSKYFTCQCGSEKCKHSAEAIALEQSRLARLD
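G9a (20 nM) was preincubated 15 min with compound, then reacted 2 h at room temperature with 500 nM biotin-H3K9 peptide and 20 µM SAM. Monomethyl-H3K9 detected by AlphaScreen using anti-H3K9me1 antibody.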
Six1-Eya2 blk: blocks human Six1 binding to Eya2; Q15475+O00167; AlphaScreen GST-Six1/His-Eya2 binding, biochemical; active compounds read low; activity change, % (no concentration beside the values); actives 0.56% (n = 360,000); in the data active means activity change below about -65%; inconclusive means mostly about -30% to -63%; further: on the % scale 0 is the no-effect control and ±100 the full control effect
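Six1/Eya2 binding was read as AlphaScreen signal after compounds were pinned into GST-Six1 plus His-tagged Eya2 (5X stock 250/500 nM) in pH 8.0 Tris/NaCl/TCEP buffer, beads added, then incubated 1 h, 37 C, dark.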
HP1b binding inh: HP1-beta chromodomain-methylated histone interaction inhibition; P83916; AlphaScreen HP1-beta / biotin-H3K9me3 peptide binding; Potency, µM (series often up to 114 µM), without a hit: at the highest dose activity change, negative = inhibition, most hits filed as inhibitors; actives 0.56% (n = 390,000); further: potency means the concentration at half of the fitted maximal effect; nearly all actives have a fitted effect of over 70% in size
Target sequence (P83916 whole entry, looked up): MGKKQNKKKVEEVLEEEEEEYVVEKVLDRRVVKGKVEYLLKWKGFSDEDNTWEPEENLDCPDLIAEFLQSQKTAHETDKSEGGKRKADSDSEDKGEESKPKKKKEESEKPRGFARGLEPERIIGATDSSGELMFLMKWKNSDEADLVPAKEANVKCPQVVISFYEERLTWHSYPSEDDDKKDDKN
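HP1-beta protein (50 nM final) preincubated 30 min at room temperature with biotinylated H3(1-18)K9me3 peptide (50 nM) in PBS pH 7.4, 0.01% Tween-20, then compound added for 30 min. AlphaScreen streptavidin donor/nickel chelate acceptor beads (10 ug/mL final), 30 min dark, luminescence read.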
JMJD2A Tudor: JMJD2A Tudor domain (human) inhibition | O75164 | AlphaScreen JMJD2A-Tudor / H3K4me3 peptide binding | Potency, µM (titrated, usually from 114 µM), without a hit: at the top dose activity change, negative = inhibition, most hits filed as inhibitors | actives 4.4% (n = 390,000) | AID 504339; further: potency means the concentration at half of the fitted maximal effect; on the % scale 0 is the no-effect control and ±100 the full control effect; nearly all actives have a fitted effect of over 50% in size
CtBP-E1A blk: inhibitors of CtBP/E1A interaction. actives 0.49% (n = 340,000). AlphaScreen GST-E1A/His-CtBP binding, 1536-well; active compounds read low. AID 651724. activity change, % (test concentration not listed); in the data active means activity change below about -65%; inconclusive means mostly about -30% to -63%; further: on the % scale 0 is the no-effect control and ±100 the full control effect
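GST-E1A and His-tagged CtBP (125 nM each as 5X stock) were preincubated with pin-transferred compound for 2 h at 37 °C in the dark, then glutathione donor and nickel acceptor beads were added for 1 h before AlphaScreen reading.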
BAZ2B inh: BAZ2B (human) inhibition; actives 4.4% (n = 360,000); AlphaScreen BAZ2B-H3K14Ac peptide displacement; Q9UIF8; AID 504333; Potency, µM (series often up to 114 µM), inactives show top-dose activity change, negative = inhibition, actives largely listed as inhibitors; further: potency means the concentration at half of the fitted maximal effect; on the % scale 0 is the no-effect control and ±100 the full control effect; nearly all actives have a fitted effect of over 60% in size
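AlphaScreen luminescence quantifies BAZ2B engagement of H3K14Ac peptide; the protein and biotinylated peptide are both at 50 nM final, buffer PBS pH 7.4 with 0.01% Tween-20, all steps at room temperature.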
Numbers without * were called inactive; u = inconclusive; x = no result shown; [ ] = dose if it differs, or a comment. This is a sample that favours compounds with a hit; in the whole collection about 10% have one here. Unless noted, the call rests on the fitted dose curve; in most records, active means well fitted inhibition curve with a large enough effect; inconclusive means small, poorly fitted or top-dose-only effect; inactive means no such curve, though single readings can be large or run the other way.

SMILES | G9a block | Six1-Eya2 blk | HP1b binding inh | JMJD2A Tudor | CtBP-E1A blk | BAZ2B inh
Cc1ccc(NC(=O)C2CCN(C(=O)[C@@H]3Cc4ccccc4CN3)CC2)c(C)c1 | 45µM* | 2 | 35% | -32% | 7 | -12%
COc1ccc(CNC(=O)C2=C(C)C(=O)OC23CCCCC3)cc1 | 11µM* | x | 9% | -19% | x | -5%
Fc1ccccc1NC(=S)Nc1cccc2cnccc12 | 18µM* | -1 | -30% | -36% | -4 | -36%
COc1ccc(-c2csc(-c3nc(-c4ccc(Br)s4)cs3)n2)cc1F | -45%[59 µM] | x | 36% | 1% | x | 5%
CCN1CCN(CC(=O)Nc2ccc(N(C)C)cc2)CC1 | u | -16 | -4% | 7.1µM* | 12 | u
O=C(Nc1ccc(S(=O)(=O)Nc2ccccn2)cc1)c1cccc(Cl)c1 | 25µM* | -14 | -7% | -14% | 3 | -14%
Cc1cc(OCCCn2ccnc2)ccc1[N+](=O)[O-] | x | 0 | u | 6.3µM* | 3 | 56µM*
CCOC(=O)c1ccc(N2Cc3ccccc3C2)cc1O | u | 0 | 26% | -27% | 11 | 2%
Cn1cc(S(=O)(=O)N2CCc3ccccc32)cc1C(=O)Nc1ccc(C(F)(F)F)cc1 | u | x | -17% | u | x | -36%
O=C(CN1C(=O)CCc2cc(S(=O)(=O)N3CCOCC3)ccc21)NCc1ccccc1 | 26%[59 µM] | x | 19% | -13% | x | -6%
COc1ccc(N2CCC(CNC(=S)Nc3cc(C)ccc3C)C2)cc1 (stereo unspecified) | u | -69* | u | 40µM* | x | 32µM*
O=C(Nc1ccc(Cl)c(Cl)c1)c1ccc(Cl)c(Cl)c1 | 20% | 7 | 31% | -9% | x | -13%
COc1ccc2c(c1)CC(C(=O)Nc1c(C)cc(C)cc1C)CO2 (stereo unspecified) | 0%[59 µM] | x | 28%[57 µM] | -16% | x | -2%
CNC(=S)NNc1nc(C)cc(C)n1 | 1.3µM* | 16 | 79µM* | u | 1 | -17%
Cc1ccc(NC(=O)COc2ncnc3c(Cl)cc(Cl)cc23)cc1[N+](=O)[O-] | -1%[59 µM] | -3 | 33% | -13% | -8 | -10%
CCOc1ccccc1CNC(=O)c1ccc2c(c1)nc1n2CCCCC1 | 5%[59 µM] | x | 34%[57 µM] | -2% | x | 0%
CCOc1ccccc1C(=O)NCC(=O)N(C)Cc1ccccc1C | 22% | 4 | 21% | 1% | x | 2%
Cc1ccccc1C(=O)OC1OC(=O)C(Cl)=C1Nc1ccc(C(=O)O)cc1 (stereo unspecified) | u | 1 | u | 14µM* | u | 1%
N/C(=N\OC(=O)/C=C/c1ccccc1Cl)c1cccnc1 | 7% | -1 | 31% | 2% | -5 | 3%
Cc1ccc(NC(=O)CN(c2ccc(C)cc2)S(=O)(=O)c2cccc3nonc23)cc1 | 50µM* | -13 | -1% | u | -3 | -32%
CC(C)C(C(=O)Nc1sc2c(c1C#N)CCCCC2)N1C(=O)c2ccccc2C1=O (stereo unspecified) | u | -22 | 11% | -28% | -18 | 50µM*
CC(=O)c1ccc(S(=O)(=O)Nc2cccc(-n3cnnn3)c2)cc1 | 40µM* | 0 | 5% | u | 4 | 50µM*
COC(=O)CSc1ccc2nnc(-c3ccc(OC)c(OC)c3)n2n1 | -8% | -5 | 38% | -23% | -4 | 12%
O=C(CN1CCCN(S(=O)(=O)c2ccc(F)cc2)CC1)Nc1cccc(F)c1 | 32µM* | -6 | 42% | -13% | 1 | 0%
COc1ccc(C)cc1NC(=O)C1CCCCN1S(=O)(=O)c1ccccc1 (stereo unspecified) | x | -1 | 50% | 19% | 8 | x
SMILES | G9a block | Six1-Eya2 blk | HP1b binding inh | JMJD2A Tudor | CtBP-E1A blk | BAZ2B inh
Cc1ccc(S(=O)(=O)n2nc(C)c(Br)c2C)c(C)c1C | 71µM* | 12 | 139% | 58% | 10 | 6%
COc1ccc(/C=C2\SC(=S)N(C(C)C(=O)NC3C=CS(=O)(=O)C3)C2=O)cc1 (stereo unspecified) | x | -12 | -15% | u | -27 | u
CN1CCCN(C(=O)CNC(=O)c2ccccc2F)CC1 | x | 29 | 37% | -4% | 12 | x
Brc1ccccc1/C=N/N1CCCCC1 | -5%[2.33 µM] | -15 | -29% | u | -1 | u
CCCCn1c(C)cc2c(c1=O)[C@H]1O[C@](CCCC)(Cc3cc(OC)c(OC)cc31)O2 | -9%[2.33 µM] | x | x | x | x | -5%[22.9 µM]
COc1ccc(-c2ccc(N(C)C)cc2)cc1C1C2C=CCCC2(C)C(=O)N1Cc1ccccc1 (stereo unspecified) | x | x | u | 8.9µM* | x | x
Cc1cc(F)ccc1NC(=O)Cn1c(=O)ccc2cc(S(=O)(=O)N3CCC(C)CC3)ccc21 | 10%[59 µM] | x | 12%[57 µM] | -19% | x | -2%
O=C(CCCN1C(=O)/C(=C/c2cccs2)SC1=S)Nc1cccc(O)c1 | 28µM* | -18 | u | 40µM* | -28 | u
O=C(NNC(=O)C1C2C=CC(C2)C1C(=O)O)c1ccccc1O (stereo unspecified) | -8% | 4 | 37% | -17% | 4 | 50µM*
COC(=O)[C@@H](NC(=O)N1CCC(C)CC1)C(C)C | x | 1 | 17% | 4% | 6 | 4%
CN(C(=O)c1cccnc1)c1nnc(-c2ccccn2)s1 | u | -8 | 19% | -14% | -2 | 56µM*
CCOC(=O)c1ccc(N=c2sc(C(=O)OC)cc(=O)n2CCCN2CCOCC2)cc1 | 50µM* | 2 | -8% | u | 4 | 50µM*
CC(C)c1ccc(NC2(C#N)C(=O)Nc3ccccc32)cc1 (stereo unspecified) | 71µM* | -2 | 11% | u | -4 | u
COc1cc2c(cc1Cl)/C(=C\CCN(C)C)c1ccccc1S2 | u | -20 | u | u | 17 | u
CCSCc1nc2ccccn2c1Br | 13µM* | -8 | 40% | -12% | x | u
